PubChem BioAssay (NCI)
The panel holds about 83,000 compounds, 20% with a hit somewhere; the sample as a whole holds those more often.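 The test compound was applied at a single concentration to cells in 96-well plates for 48 hours, and percent growth was recorded.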 Unmarked numbers belong to inactive results. Calls of active or inactive are those of the source. The calls were made as follows: active = growth percent below 10; inactive = the rest.

How the values were obtained:
Assay in all cases: NCI-60 one-dose screen, 48 h (100 = growth as untreated, 0 = no growth, -100 = all killed)
Settings in all cases: 10 µM unless noted
HCT-15 colon = system: HCT-15 colon
HT29 colon = system: HT29 colon
SNB-75 CNS = system: SNB-75 CNS
SNB-19 CNS = system: SNB-19 CNS
U251 CNS = system: U251 CNS
PC-3 prostate = system: PC-3 prostate
SK-MEL-5 melanoma = system: SK-MEL-5 melanoma
UACC-62 melanoma = system: UACC-62 melanoma
LOX IMVI melanoma = system: LOX IMVI melanoma
SK-MEL-28 melanoma = system: SK-MEL-28 melanoma

Structure (SMILES) | growth (HCT-15 colon) | growth (HT29 colon) | growth (SNB-75 CNS) | growth (SNB-19 CNS) [%] | growth (U251 CNS) | growth (PC-3 prostate) | growth (SK-MEL-5 melanoma) | growth (UACC-62 melanoma) | growth (LOX IMVI melanoma) | growth (SK-MEL-28 melanoma)
N#Cc1nc(-c2ccc(F)cc2)oc1S(=O)(=O)N1CCOCC1 | -29.9% (active) | 36.5% | 91.2% | 95.8 | 98.9% | 91% | 82.6% | 89.9% | 8.36% (active) | 85.7%
O=C1Nc2ccccc2/C1=C/c1nc2ccccc2c(=O)[nH]1 | 72.6% | 105% | 88.9% | 95.5 | 96.3% | 77.7% | 94.4% | 96.1% | 82.1% | 109%
COc1ccc(Nc2nnc(-c3ccc(OC)c(OC)c3)o2)cc1 | 80.3% | 90.9% | 97.5% | 97.5 | 93% | 70.7% | 89% | 90.2% | 59.2% | 106%
N#CSc1c[nH]c2cccc(/C=C/C(=O)/C=C(/C=C/c3cccc4[nH]cc(SC#N)c34)OB(F)F)c12 | -73.6% (active) | -74.5% (active) | -31.5% (active) | 19.1 | -83.3% (active) | -19.6% (active) | -74.1% (active) | -50.5% (active) | -85.4% (active) | -47.9% (active)
Nc1nc(-c2ccc(Cl)cc2)nc2c1sc(=S)n2-c1ccccc1 | 60.1% | 47.9% | -30.5% (active) | 37.9 | 17.7% | 62.1% | 36.8% | 46.9% | 29.4% | 55.7%
COC1=CC(c2ccc[nH]2)=N/C1=C\c1[nH]c(C)c(C(=O)OC(C)C)c1C | -30.1% (active) | -11.6% (active) | -15.7% (active) | 21.1 | -26.7% (active) | 8.84% (active) | -99.5% (active) | -62.9% (active) | -92.4% (active) | -54.5% (active)
CN1CCN(C(=O)c2ccc(NC(=O)c3cc4c(nn3)NCCN4Cc3cc(Cl)ccc3Cl)cc2)CC1 | 68% | 63.2% | 79.4% | 92.2 | 65.6% | 71.1% | 75.2% | 92.5% | 59.4% | 89%
O=C(c1nn(-c2ccccc2)c2c1CC(NCc1ccc(F)cc1)CC2)N1CCCCC1 (stereo not given) | 99.5% | 101% | 84.5% | 101 | 95.7% | 93.5% | 96% | 110% | 99.1% | 117%
Nc1nc2ccc(-c3nc4ccc5[nH]ncc5c4c4c3CCCC4)cc2s1 | 107% | 99.2% | 100% | 97.7 | 102% | 100% | 111% | 102% | 105% | 120%
O=C(O)CCN1C(=O)/C(=C/C(Cl)=C/c2ccccc2)SC1=S | -50.3% (active) | 10.1% | 13.2% | 34.5 | 20.8% | 47% | 38.9% | 16.1% | -32.4% (active) | 13.9%
Nc1nc2ccccc2c2c(=O)c3cccc(Cl)c3sc12 | 59% | 92.7% | 89.2% | 92.6 | 77.3% | 78.5% | 96.3% | 85.7% | 90.2% | 108%
COc1ccc(-c2cc(-c3cccnc3)nc3sc4c(=O)[nH]c(-c5ccc(Cl)cc5)nc4c23)cc1OC | 97% | 96.3% | 87.4% | 95.9 | 82.7% | 90.4% | 89.9% | 90.5% | 86% | 102%
COc1cc(OC)c(/C=C/C(=O)c2c(OC)cccc2OC)c(OC)c1 | 15.7% | 0.507% (active) | 10.6% | 19.3 | 5.71% (active) | 11.6% | 1.1% (active) | -20.6% (active) | -4.2% (active) | 13.2%
